MCF10A rerep = DNA re-replication induction in MCF 10a cells | Potency, µM (top dose mostly 46.1 µM), actives largely listed as activators | 2.9% of 350,000 active | MCF 10A DNA re-replication, Hoechst nuclear intensity, 48 h; note: nearly all actives have a fitted effect of over 50% in size
TDP1 cell noCPT = qHTS for Inhibitors of human tyrosyl-DNA phosphodiesterase 1 (TDP1): qHTS in cells in absence of CPT. DT40 Tdp1-/- hTDP1 cells, no CPT, ATP luminescence, 48 h. Potency, µM (top dose mostly 46.2 µM), actives largely listed as inhibitors. 15% of 420,000 active. AID 686978, 2013; note: nearly all actives have a fitted effect of over 55% in size
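Growth of hTDP1-complemented DT40 Tdp1-knockout cells is measured by ATP luminescence after at least 48 hr compound exposure at 37 °C, with DMSO substituting for the 20 nM CPT used in the parallel screen.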
SW480 rereplic = induces DNA re-replication in SW480 colon adenocarcinoma cells. Potency, µM (series often up to 46.1 µM), most hits filed as activators. 1.8% of 340,000 active. SW480 DNA re-replication, Hoechst DNA content imaging, 48 h; note: nearly all actives have a fitted effect of over 55% in size
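Image-based DNA-content assay: after two days of treatment, nuclei were labelled with the DNA dye Hoechst and imaged, and hits were compounds raising the count of nuclei showing high fluorescence intensity.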
TDP1 cell CPT = DT40-hTDP1 cell growth loss with CPT. Potency, µM (titrated, usually from 46.2 µM), hits mostly inhibitors. chicken DT40 Tdp1-/-;hTDP1 cells + 20 nM CPT, ATP luminescence, 48 h. 12% of 420,000 active; note: nearly all actives have a fitted effect of over 55% in size
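Chicken DT40 Tdp1-/- cells stably complemented with human TDP1 were seeded at 400 cells/well in medium containing 20 nM camptothecin, exposed to pin-transferred compounds, and grown at 37 °C for at least 48 hr. Viability was read as ATP luminescence.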
Chronic BCR inh = inhibitors of chronic active B-cell receptor signaling; AID 493014; Potency, µM (highest dose often 46.1 µM), hits mostly inhibitors; ABC-DLBCL IkBa-CBG/CBR reporter, luminescence ratio, 4 h; 0.05% of 340,000 active; active = well fitted inhibition curve with a large enough effect in the signal ratio, with a control signal flat, not every such curve was filed as active; inconclusive = small, poorly fitted or top-dose-only effect, or effect the other way, or a change in a side signal; the % refers to the signal ratio
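Doxycycline induced both beetle luciferases in TMD8 lymphoma cells; IKK-driven degradation limits the IkappaBalpha-fused green signal, while red luminescence normalises for cell number and nonspecific effects. Compounds tested up to 46 uM, 4 hrs.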
IL-1B inflam inh = blocks inflammasome-driven IL-1 beta release; THP-1 LPS/ATP IL-1B secretion, AlphaLISA, 16 h; hits give low values; AID 743279; 4.7% of 360,000 active; activity change, % at 57.5 µM; in the data active = activity change below about -50%; inconclusive = mostly about -30% to -49%
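THP-1 cells pretreated 1 hr with compounds (up to 57.5 uM final), then stimulated with LPS (250 ng/mL final) plus ATP (1.25 mM final); secreted IL-1B measured by AlphaLISA after 16 hr, decreased signal indicating inhibition.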
Of the large screens only hits and unclear results are named; the others gave an inactive call. Compounds with a hit are over-represented: about 19% of the library has one in this group of screens. Unless noted, calls come from the whole dose curve; as a rule, active = well fitted curve in the direction sought with a large enough effect; inconclusive = small, poorly fitted or top-dose-only effect, or another doubt; inactive = no such curve, though single readings can be large; an effect the other way counts as inactive or inconclusive.

O=C(Nc1cc(Cl)cc(Cl)c1)c1ccc(Cn2c(=O)[nH]c3ccsc3c2=O)cc1	MCF10A rerep 23µM, TDP1 cell noCPT inconclusive, TDP1 cell CPT inconclusive, IL-1B inflam inh inconclusive
CN(C(=O)C(C)(C)C)c1ccc(OCC(=O)N2CCc3ccccc3C2)cc1	TDP1 cell noCPT 16µM, TDP1 cell CPT inconclusive
NC(=O)c1c(NC(=O)C2COc3ccccc3O2)sc2c1CCN(Cc1ccccc1)C2 (stereo not given)	MCF10A rerep 23.1µM, SW480 rereplic inconclusive
Cc1oc2ncn(CC(C)C)c(=O)c2c1C(=O)NCc1cccc(Cl)c1	TDP1 cell noCPT 16.4µM, TDP1 cell CPT 16.4µM (no result: MCF10A rerep, SW480 rereplic, Chronic BCR inh, IL-1B inflam inh)
COc1ccc(Nc2nc(C(C)(C)C)nc3c2nnn3Cc2ccccc2Cl)cc1OC	MCF10A rerep inconclusive, TDP1 cell noCPT 15µM, TDP1 cell CPT 18µM (no result: Chronic BCR inh)
CCOc1ccc(C(=O)NCC(=O)OCc2nnc(-c3ccccc3)o2)cc1OCC	none
COc1ccc(CCN(C)C(=O)c2cc(S(=O)(=O)N3CCCCCC3)ccc2OC)cc1OC	TDP1 cell noCPT inconclusive, TDP1 cell CPT inconclusive
N#CN1CCC(NS(=O)(=O)c2ccc(C(F)(F)F)cc2)CC1	none (no result: TDP1 cell noCPT, TDP1 cell CPT, IL-1B inflam inh)
CCOC(=O)c1cnn(-c2ccc(C(=O)Nc3cccc(C(C)=O)c3)cc2)c1N	TDP1 cell noCPT inconclusive, TDP1 cell CPT 2.06µM (no result: MCF10A rerep, SW480 rereplic, IL-1B inflam inh)
CCc1ccc(S(=O)(=O)c2nnn3c2nc(Nc2cc(OC)ccc2OC)c2sccc23)cc1	none (no result: MCF10A rerep, SW480 rereplic, Chronic BCR inh, IL-1B inflam inh)
CC1CC(C)(C)OC(c2ccc(C(C)C)cc2)O1 (stereo not given)	none (no result: Chronic BCR inh)
O=C(O)c1sc2ncccc2c1OCc1ccccc1	none
COc1cccc(CNC(=O)CN2C(=O)N(c3cc(C)ccc3C)S(=O)(=O)c3ccccc32)c1OC	TDP1 cell noCPT 23µM, TDP1 cell CPT 13µM (no result: MCF10A rerep, SW480 rereplic, IL-1B inflam inh)
Nc1ccc(Br)cc1C(NCC(=O)O)c1ccccc1 (stereo not given)	SW480 rereplic 6.51µM
COc1ccc(NC(=O)c2sc(=O)n(Cc3ccccc3C#N)c2C)cc1OC	TDP1 cell noCPT inconclusive, TDP1 cell CPT inconclusive (no result: MCF10A rerep, SW480 rereplic, Chronic BCR inh)
CC1CN(c2ccc([N+](=O)[O-])c(NCCOc3ccccc3)c2)CC(C)N1 (stereo not given)	TDP1 cell noCPT inconclusive, TDP1 cell CPT inconclusive, IL-1B inflam inh -59
COc1ccc2[nH]c(=O)c(-c3nnn(-c4ccccc4)n3)cc2c1	TDP1 cell noCPT inconclusive, TDP1 cell CPT inconclusive, IL-1B inflam inh inconclusive
CCN(CC)CCCN(Cc1cc2ccc(C)c(C)c2[nH]c1=O)C(=O)NC1CCCCC1	TDP1 cell noCPT inconclusive, TDP1 cell CPT inconclusive, IL-1B inflam inh -51.6
COc1ccccc1CNc1ncncc1-c1cccc(C#N)c1	none (no result: MCF10A rerep, SW480 rereplic, Chronic BCR inh, IL-1B inflam inh)
Cc1cccc(-n2nc([N+](=O)[O-])c(=NC3CCN(Cc4ccccc4)CC3)n2O)c1	TDP1 cell noCPT 12µM, SW480 rereplic inconclusive, TDP1 cell CPT 8.2µM
COc1ccc(NC(=O)c2cc(-c3ccccc3Cl)no2)cc1	none
CSc1nnc(-c2ccccc2)o1	Chronic BCR inh inconclusive
CC(C)CC(=O)NCc1nc2cccnc2n1Cc1ccccc1	none (no result: MCF10A rerep, SW480 rereplic, Chronic BCR inh, IL-1B inflam inh)
Cc1nc(NC(=O)c2c(-c3ccccc3Cl)noc2C)sc1C	TDP1 cell noCPT inconclusive, TDP1 cell CPT 16µM, Chronic BCR inh inconclusive
O=C(CC(c1ccccc1)c1ccccc1)Nc1ccc(C(=O)O)cc1	Chronic BCR inh inconclusive
O=C(Nc1ccc(Cl)cc1)N1CCCN(Cc2ccccc2F)C1	TDP1 cell noCPT inconclusive, TDP1 cell CPT 25µM, Chronic BCR inh inconclusive, IL-1B inflam inh inconclusive
COc1ccccc1NC(=O)Cn1c(C)cc(C)c(C#N)c1=O	none (no result: MCF10A rerep, SW480 rereplic, IL-1B inflam inh)
Cc1c(C(=O)N2CCCCC2C)sc2ncnc(N3CCc4ccccc4C3)c12 (stereo not given)	MCF10A rerep inconclusive, TDP1 cell noCPT 13µM, TDP1 cell CPT inconclusive, Chronic BCR inh inconclusive, IL-1B inflam inh -97
CCCC(=O)NC(c1ccccc1OC)c1ccc2cccnc2c1O (stereo not given)	TDP1 cell noCPT 4.11µM, SW480 rereplic inconclusive, TDP1 cell CPT 4.11µM, Chronic BCR inh inconclusive
CCOC(=O)c1cc(-c2ccccc2)n(-c2cccc(C(=O)N(CC)c3ccccc3)c2)c1C	TDP1 cell noCPT 18.4µM, TDP1 cell CPT 14.6µM (no result: MCF10A rerep, SW480 rereplic, IL-1B inflam inh)
CN1CCN(NC(=O)/C=C/c2cccc([N+](=O)[O-])c2)CC1	none
O=C1S/C(=C\c2ccc(O)c([N+](=O)[O-])c2)C(=O)N1Cc1cccc([N+](=O)[O-])c1	MCF10A rerep inconclusive, TDP1 cell CPT inconclusive, Chronic BCR inh inconclusive
O=c1cc(C(F)(F)F)[nH]c2c(C(F)(F)F)cccc12	MCF10A rerep inconclusive, TDP1 cell noCPT 16µM, SW480 rereplic inconclusive, TDP1 cell CPT 18µM
CC(C)n1ncc2c(C(=O)NCCOc3ccccc3F)cc(C3CC3)nc21	TDP1 cell noCPT 3.26µM, TDP1 cell CPT 11.6µM
Cc1ccccc1-c1csc(C(C)(O)c2ccc(F)c(F)c2)n1 (stereo not given)	TDP1 cell noCPT inconclusive, TDP1 cell CPT inconclusive (no result: MCF10A rerep, SW480 rereplic, Chronic BCR inh)
O=C(Nc1cccc(F)c1)NC1(C(=O)NCC2CCCO2)CCCCC1 (stereo not given)	none
CCSCCOC(=O)C1=C(C)N(C)C(=O)NC1c1ccc2c(c1)OCO2 (stereo not given)	none

Screening results as filed in PubChem.
